Where “and” joins values, the source holds several entries; their conditions need not be identical. Identical values can stand only once. Inconclusive results are not listed. Calls of active or inactive are those of the source. Unless noted, calls follow the shape of the dose curve; as a rule, active = well fitted curve in the direction sought with a large enough effect; inconclusive = small, poorly fitted or top-dose-only effect, or another doubt; inactive = no such curve, though single readings can be large; an effect the other way counts as inactive or inconclusive.
Columns and labels:
[1] = biological target: Alpha-galactosidase A (Homo sapiens) (UniProt P06280); experiment: Counterscreen for Glucocerebrosidase Inhibitors: qHTS Assay for Human alpha-Galactosidase at pH 4.5 (AID 992); also: 0% is about no effect
Alpha-galactosidase A (Homo sapiens), sequence (P06280 whole entry, looked up): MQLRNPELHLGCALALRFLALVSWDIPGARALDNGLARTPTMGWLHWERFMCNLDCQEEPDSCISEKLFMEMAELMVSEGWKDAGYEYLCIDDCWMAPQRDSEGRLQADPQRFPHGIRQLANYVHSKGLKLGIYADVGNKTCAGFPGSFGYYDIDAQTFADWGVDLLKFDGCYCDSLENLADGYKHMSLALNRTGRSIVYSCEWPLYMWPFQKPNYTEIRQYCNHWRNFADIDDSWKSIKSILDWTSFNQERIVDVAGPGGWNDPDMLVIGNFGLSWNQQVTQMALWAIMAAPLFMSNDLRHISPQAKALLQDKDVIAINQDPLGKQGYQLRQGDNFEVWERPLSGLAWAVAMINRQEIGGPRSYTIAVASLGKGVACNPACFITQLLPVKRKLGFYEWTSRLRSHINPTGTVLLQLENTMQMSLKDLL
Procedure, shortened: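 Human enzyme (2 nM) with 80 uM 4-methylumbelliferyl alpha-D-galactopyranoside in 50 mM citric acid, 0.005% Tween-20, pH 4.5, 20 min at room temperature. Compounds 0.7 nM–77 uM; fluorescence Ex 365/Em 440 after pH 10 stop; AC50 from Hill fits.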

[2] = biological target: alpha-glucosidase (Oryza sativa, rice) (UniProt Q653V4); experiment: Counterscreen for Glucocerebrosidase Inhibitors: qHTS Assay for Rice alpha-Glucosidase at pH 5.0 (AID 997);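 also: 0% = full activity with enzyme and -100% = basal without enzyme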
Procedure, shortened: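 Rice alpha-glucosidase (4 nM final) with 400 uM 4-methylumbelliferyl-alpha-D-glucopyranoside in citrate buffer pH 5.0, 20 min at room temperature, stopped at pH 10; fluorescence 365/440 nm, compounds 0.7 nM–77 uM, AC50 from Hill fits.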

[3] = biological target: Alpha-galactosidase (Coffea arabica) (UniProt Q42656); experiment: Counterscreen for Glucocerebrosidase Inhibitors: qHTS Assay for Coffee Bean alpha-Galactosidase at pH 5.9 (AID 998);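 also: plate controls were uninhibited enzyme for no effect and no-enzyme basal signal for full effect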
Alpha-galactosidase (Coffea arabica), sequence (Q42656 whole entry, looked up): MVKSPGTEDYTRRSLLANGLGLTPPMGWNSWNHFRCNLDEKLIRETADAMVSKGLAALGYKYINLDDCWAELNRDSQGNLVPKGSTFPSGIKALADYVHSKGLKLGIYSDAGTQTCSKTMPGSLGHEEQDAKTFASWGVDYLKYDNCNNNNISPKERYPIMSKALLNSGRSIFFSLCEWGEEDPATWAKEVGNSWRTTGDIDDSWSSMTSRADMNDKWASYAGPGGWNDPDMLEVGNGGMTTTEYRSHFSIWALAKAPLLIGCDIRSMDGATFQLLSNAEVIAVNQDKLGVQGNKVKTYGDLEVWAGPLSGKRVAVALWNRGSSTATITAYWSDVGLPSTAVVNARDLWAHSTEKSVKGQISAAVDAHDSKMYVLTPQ
Procedure, shortened: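 Green coffee bean enzyme (2 nM) with 4-methylumbelliferyl alpha-D-galactopyranoside (80 uM) in 50 mM citric acid, 0.005% Tween-20, pH 5.9, 20 min at room temperature; compounds 0.7 nM–77 uM. Stopped at pH 10, fluorescence Ex365/Em440; Hill-fit AC50.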

[4] = qHTS Assay for Lipid Storage Modulators (AID 1519; calls by dose curve; as to activity change, negative = inhibition: % is scaled to controls: 0 for no effect and ±100 for the full control effect); settings: Drosophila S3 cells, BODIPY lipid droplet/cell ratio, laser cytometry, cells loaded with oleic acid
Procedure, shortened: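 Cells seeded at 5,000 per well were treated with compounds over a concentration series and loaded with oleic acid (400 uM, as added). Lipid droplet fluorescence (488 nm excitation, 500-530 nm channel) was read by laser-scanning cytometry and normalized to 20 uM Triacsin C.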

[5] = biological target: DNA repair nuclease/redox regulator APEX1 (Homo sapiens) (UniProt P27695); experiment: qHTS Validation Assay for Inhibitors of the Human Apurinic/apyrimidinic Endonuclease 1 (APE1) (AID 1705;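 also: TAMRA fluorescence gain over two minutes as APE1 cuts a quenched THF abasic duplex; % is scaled to controls: 0 for no effect and ±100 for the full control effect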)
DNA repair nuclease/redox regulator APEX1 (Homo sapiens), sequence (P27695 whole entry, looked up): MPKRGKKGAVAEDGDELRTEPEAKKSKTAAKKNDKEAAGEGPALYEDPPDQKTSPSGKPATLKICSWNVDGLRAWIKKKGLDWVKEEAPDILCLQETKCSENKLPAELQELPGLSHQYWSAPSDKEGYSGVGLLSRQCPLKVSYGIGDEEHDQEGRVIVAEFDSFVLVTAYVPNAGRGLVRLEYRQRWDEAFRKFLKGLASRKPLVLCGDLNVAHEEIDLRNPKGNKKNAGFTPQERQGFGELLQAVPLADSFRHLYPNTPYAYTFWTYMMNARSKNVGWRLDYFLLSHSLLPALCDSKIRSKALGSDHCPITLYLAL
Procedure, shortened: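 Human APE1 was preincubated with compound for 15 min at room temperature, then 50 nM (final) THF-abasic double-stranded DNA substrate bearing 5'-TAMRA and 3'-BHQ-2 was added. Incision-driven fluorescence rise (ex 525/em 598 nm) was read kinetically.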

[6] = Counterscreen for APE1 Inhibitors: Fluorescent Dye Displacement Validation Assay (AID 1707);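 also: plate controls were ThO with dsDNA and no compound for no effect and ThO without dsDNA for full effect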
Procedure, shortened: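 Thiazole Orange (250 nM) bound to 50 nM TAMRA-labelled dsDNA with tetrahydrofuran abasic site; displacement by DNA-binding compounds lowers fluorescence. Buffer 50 mM Tris-HCl pH 7.5, 50 mM NaCl, 2 mM MgCl2, 0.01% Tween-20; endpoint read at 480/540 nm.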

[7] = biological target: Endonuclease 4 (Escherichia coli (strain K12)) (UniProt P0A6C1); experiment: Counterscreen for APE1 Inhibitors: qHTS Validation Assay for Inhibitors of Endonuclease IV (AID 1708); also: % is scaled to controls: 0 for no effect and ±100 for the full control effect
Procedure, shortened: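 E. coli EndoIV at 2 nM final, preincubated 15 min at room temperature with compound, then 50 nM TAMRA/BHQ-2 THF abasic-site duplex added. Buffer: 50 mM Tris-HCl pH 7.5, 50 mM NaCl, 2 mM MgCl2, 1 mM DTT, 0.01% Tween-20. Kinetic fluorescence increase, third minus first read.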

[8] = qHTS for differential inhibitors of proliferation of Plasmodium falciparum line 7G8 (AID 1815);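 also: parasite growth measured after three days of incubation; plate controls were vehicle wells for no effect and reference inhibitor wells for full effect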
[9] = qHTS for differential inhibitors of proliferation of Plasmodium falciparum line GB4 (AID 1816); settings: Potency: Plasmodium falciparum GB4 proliferation inhibition;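 also: parasite growth measured after 72 h incubation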; also: potency is read from the fitted curve at half-maximal effect;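 as to activity change, negative = inhibition: 0% = vehicle DMSO and -100% = reference inhibitor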
[10] = qHTS for differential inhibitors of proliferation of Plasmodium falciparum line 3D7 (AID 1876);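 also: parasite growth measured after three days of culture; 0% = vehicle wells and -100% = reference inhibitor wells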
[11] = qHTS for differential inhibitors of proliferation of Plasmodium falciparum line D10 (AID 1877);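 also: parasites grown with compound for 72 h before DNA staining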; also: potency is read from the fitted curve at half-maximal effect;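 as to activity change, negative = inhibition: plate controls were vehicle wells for no effect and reference inhibitor wells for full effect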
[12] = qHTS for differential inhibitors of proliferation of Plasmodium falciparum line Dd2 (AID 1882); settings: Potency: Plasmodium falciparum Dd2 proliferation inhibition; also: nearly all actives have a fitted effect of over 65% in size; also: potency is read from the fitted curve at half-maximal effect;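 as to activity change, negative = inhibition: plate controls were DMSO vehicle for no effect and 0.29 µM artemisinin for full effect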
Procedure, shortened: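 Dd2-infected erythrocytes (0.3% parasitemia, 2.5% hematocrit final) incubated with compound 72 h at 37 C, 5% CO2; lysed with saponin/Triton buffer containing SYBR Green I, incubated overnight in the dark, then read by fluorescence (485/535 nm). Normalized to 0.29 uM artemisinin and DMSO.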

[13] = qHTS for differential inhibitors of proliferation of Plasmodium falciparum line W2 (AID 1883); settings: Potency: Plasmodium falciparum W2 proliferation inhibition;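 also: parasites grown with compound for 72 h before lysis and staining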; also: potency is read from the fitted curve at half-maximal effect;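 as to activity change, negative = inhibition: 0% = vehicle wells and -100% = control inhibitor wells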
[14] = qHTS for differential inhibitors of proliferation of Plasmodium falciparum line HB3 (AID 1886); settings: Potency: Plasmodium falciparum HB3 proliferation inhibition;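 also: parasites grown with compound for 72 h before SYBR Green readout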; also: potency is read from the fitted curve at half-maximal effect;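 as to activity change, negative = inhibition: plate controls were vehicle for no effect and reference inhibitor for full effect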
[15] = measured here: cell count channel max response
[16] = measured here: lipid channel max response

NCC1(CC(=O)O)CCCCC1
-6.8% and 4.42%: max response [4, 16]
inactive: outcome [1] | outcome [2] | outcome [3] | activity change, negative = inhibition ([4]; at 25.7 µM (top of the series)) -2.01% | activity change, negative = inhibition ([4]; at 57.5 µM (top of the series)) 1.35% | outcome [5] | Potency [6] | outcome [7] | Potency [8] | Potency [9] | Potency [10] | Potency [11] | Potency [12] | Potency [13] | Potency [14]
-7.98% and 4.74%: max response [4, 15]

Nc1ccncc1
-10.8% and 8.53%: max response [4, 16]
inactive: outcome [1] | outcome [2] | outcome [3] | activity change, negative = inhibition ([4]; at 57.5 µM (top of the series)) -5.36% and 3.03% | outcome [5] | Potency [6] | outcome [7] | Potency [8] | Potency [9] | Potency [10] | Potency [11] | Potency [12] | Potency [13] | Potency [14]
-7.26% and -3.5%: max response [4, 15]

NN=C(N)N
inactive: outcome [1] | outcome [2] | outcome [3] | activity change, negative = inhibition ([4]; at 57.5 µM (top of the series)) 1.91% and 1.41% | outcome [5] | Potency [6] | outcome [7] | Potency [8] | Potency [9] | Potency [10] | Potency [11] | Potency [12] | Potency [13] | Potency [14]
15.5% and -2.91%: max response [4, 16]
12.1% and -0.681%: max response [4, 15]

CC(C)=CCOc1c2occc2cc2ccc(=O)oc12
5.47%: max response [4, 15]
inactive: activity change, negative = inhibition ([4]; at 57.5 µM (top of the series)) 17.7%
25.6%: max response [4, 16]

CC(C)C(=O)Nc1ccc([N+](=O)[O-])c(C(F)(F)F)c1
-1.94% and 19.5%: max response [4, 16]
active: Potency [13] 12.6 µM | Potency [14] 14.1 µM
inactive: outcome [3] | activity change, negative = inhibition ([4]; at 25.7 µM (top of the series)) -0.701% | activity change, negative = inhibition ([4]; at 57.5 µM (top of the series)) 9.96%
-6.26% and 5.61%: max response [4, 15]

CN(C)CCN(C)CCc1ccc(Cl)c(Cl)c1
4.07%: max response [4, 15]
inactive: activity change, negative = inhibition ([4]; at 57.5 µM (top of the series)) -1.09%
4.59%: max response [4, 16]

O=c1[nH]c2ccccc2n1CCCN1CCC(n2c(=O)[nH]c3cc(Cl)ccc32)CC1
inactive: outcome [1] | outcome [2] | outcome [3] | activity change, negative = inhibition ([4]; at 25.7 µM (top of the series)) 0.586% | activity change, negative = inhibition ([4]; at 57.5 µM (top of the series)) 4.6% and -5.66% | outcome [5] | Potency [6] | outcome [7]
4.47% and 17.4% and -21%: max response [4, 16]
2.1% and 12.4% and -15.6%: max response [4, 15]
active: Potency [9] 12.6 µM | Potency [11] 14.1 µM | Potency [12] 8.91 µM | Potency [13] 4.47 µM

NCCc1cc(O)c(O)cc1O
16.6%: max response [4, 16]
5.57%: max response [4, 15]
inactive: activity change, negative = inhibition ([4]; at 57.5 µM (top of the series)) 7.71%
